SMILES strings stand for the structures. The panel holds about 83,000 compounds, 20% with a hit somewhere; the sample as a whole holds those more often.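 Cell lines were cultured in 96-well plates, exposed to a single compound concentration, and assessed for percent growth 48 hours later.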 Unmarked numbers belong to inactive results. The source made the active and inactive calls. How the source made its calls: active means growth percent below 10; inactive means the rest.

Consider seven molecules from PubChem BioAssay (NCI).

Among the test systems are HCT-15 colon; HT29 colon; SNB-75 CNS; SNB-19 CNS; U251 CNS; PC-3 prostate; SK-MEL-5 melanoma; UACC-62 melanoma; LOX IMVI melanoma; SK-MEL-28 melanoma; SK-MEL-2 melanoma; EKVX NSCLC; SN12C renal; UO-31 renal; TK-10 renal; ACHN renal; A498 renal; CCRF-CEM leukemia; MOLT-4 leukemia; CAKI-1 renal.
Common to all, as to assay: NCI-60 one-dose screen, 48 h (100 = growth as untreated, 0 = no growth, -100 = all killed)
Conditions in all cases: 10 µM unless noted

Regarding `Cc1nccc2c3ccc(OCc4cn(-c5ccc(Cl)cc5)nn4)cc3n(CCCc3ccccc3)c12`, the growth with HCT-15 colon was 45.7%; with HT29 colon it was 11.1%; with SNB-75 CNS, -45.1% (active); in the test with SNB-19 CNS it was 63%; in the test on U251 CNS, 25.3%; in the test on PC-3 prostate, 16.3%. Further, the growth is 68.3% in the test on SK-MEL-5 melanoma; -62% (active) in the test with UACC-62 melanoma; 0.291% (active) with LOX IMVI melanoma; -34.3% (active) with SK-MEL-28 melanoma; 90.8% in the test on SK-MEL-2 melanoma; 66.3% in the test with EKVX NSCLC. Besides, the growth in the test with SN12C renal was 6.96% (active); with UO-31 renal, -87.1% (active); in the test with TK-10 renal, -16.1% (active); in the test with ACHN renal, -20.4% (active); with A498 renal, 87.5%; in the test on CCRF-CEM leukemia it was 2.43% (active). The growth in the test on MOLT-4 leukemia was 18.2%.

With `Clc1ccc(N2N=C(c3cccc(Nc4ccncc4)c3)CC2c2ccccc2)cc1` (configuration not stated), the growth in the test with HCT-15 colon is 103%; with HT29 colon it was 80.7%; with SNB-75 CNS it was 65%; with SNB-19 CNS, 95.6%; in the test on U251 CNS it was 90.4%; in the test with PC-3 prostate, 84.9%. Besides, the growth is 94% in the test with SK-MEL-5 melanoma; 96.9% in the test on UACC-62 melanoma; 86.8% with LOX IMVI melanoma; 90.4% with SK-MEL-28 melanoma; 107% in the test with SK-MEL-2 melanoma; 82.5% in the test with EKVX NSCLC. Further, the growth was 83.1% with UO-31 renal; 106% in the test with TK-10 renal; 94.9% in the test with ACHN renal; 76.2% in the test on CAKI-1 renal; 84.5% in the test on A498 renal; 96.3% with CCRF-CEM leukemia. In the test with MOLT-4 leukemia, the growth is 89.4%.

On to `Cc1c2c(cc[n+]1Cc1ccc(F)cc1)c1ccc(OCc3cccc(F)c3)cc1n2Cc1cccc(F)c1`, for which the growth is 54.3% in the test with HCT-15 colon; -74.9% (active) in the test with HT29 colon; -88.7% (active) with SNB-75 CNS; -90.3% (active) in the test with SNB-19 CNS; -89.4% (active) with U251 CNS; -44.4% (active) in the test with PC-3 prostate. The growth is -99.4% (active) in the test on SK-MEL-5 melanoma; -98% (active) with UACC-62 melanoma; -82.7% (active) in the test with LOX IMVI melanoma; -91% (active) with SK-MEL-28 melanoma; -81.3% (active) in the test on SK-MEL-2 melanoma; -23.5% (active) with EKVX NSCLC. Also, the growth in the test with UO-31 renal was 53.9%; in the test with TK-10 renal, -27.8% (active); with ACHN renal it was 32.2%; in the test with CAKI-1 renal, 60.2%; in the test on A498 renal it was -1.04% (active); in the test on CCRF-CEM leukemia it was -54.2% (active). Besides, in the test on MOLT-4 leukemia, the growth was -62.4% (active).

Turning to `COc1ccccc1N1CCN(C(=O)c2ccc3nc(NC(=O)c4ccc(NCCc5ccccc5)c([N+](=O)[O-])c4)sc3c2)CC1`, the growth in the test with HCT-15 colon is 81.5%; with HT29 colon, 83.4%; in the test on SNB-75 CNS it was 91.4%; in the test with SNB-19 CNS, 95.2%; with U251 CNS, 86.4%; in the test with PC-3 prostate it was 77.9%. Further, the growth is 84.4% with SK-MEL-5 melanoma; 71.8% in the test with UACC-62 melanoma; 81.6% in the test on LOX IMVI melanoma; 91.5% with SK-MEL-28 melanoma; 93.4% with SK-MEL-2 melanoma; 89% in the test with EKVX NSCLC. Further, the growth was 60.1% in the test with UO-31 renal; 110% with TK-10 renal; 90.6% in the test on ACHN renal; 73.4% in the test on CAKI-1 renal; 79.6% in the test with A498 renal; 77.6% in the test on CCRF-CEM leukemia. The growth with MOLT-4 leukemia was 95.4%.

On to `CC(C)CN(C(=O)c1ccc(Cl)cc1)c1c(N)n(CC(C)C)c(=O)[nH]c1=O`, for which the growth with HCT-15 colon was 111%; in the test with HT29 colon it was 111%; with SNB-75 CNS it was 88.4%; with SNB-19 CNS, 96.6%; in the test with U251 CNS, 98.8%; with PC-3 prostate it was 89.8%. Further, the growth in the test with SK-MEL-5 melanoma is 37.6%; in the test with UACC-62 melanoma, 88.7%; in the test with LOX IMVI melanoma, 102%; in the test with SK-MEL-28 melanoma, 107%; in the test with SK-MEL-2 melanoma it was 96.4%; in the test with EKVX NSCLC, 106%. The growth in the test on UO-31 renal was 98.2%; in the test on TK-10 renal it was 125%; in the test on ACHN renal, 101%; with CAKI-1 renal it was 50.2%; in the test with A498 renal, 108%; in the test on CCRF-CEM leukemia it was 93.1%. Also, in the test on MOLT-4 leukemia, the growth was 97.2%.

As to `O=c1[nH]nc(-c2ccc(Br)cc2)cc1Cc1ccc(O)cc1`, the growth is 105% in the test on HCT-15 colon; 103% in the test on HT29 colon; 91.9% with SNB-75 CNS; 81.2% in the test with SNB-19 CNS; 105% with U251 CNS; 80.4% in the test on PC-3 prostate. Moreover, the growth with SK-MEL-5 melanoma is 87.1%; in the test with UACC-62 melanoma, 85.6%; with LOX IMVI melanoma, 97.4%; in the test with SK-MEL-28 melanoma, 104%; in the test with SK-MEL-2 melanoma it was 107%; with EKVX NSCLC, 51.7%. Also, the growth with UO-31 renal is 77.3%; with TK-10 renal, 139%; with ACHN renal, 105%; in the test with CAKI-1 renal, 98.1%; with A498 renal, 103%; with CCRF-CEM leukemia it was -9.56% (active). Also, the growth in the test on MOLT-4 leukemia was 17.9%.

`O=C(Nc1ccccc1)Oc1ccccc1-c1ccccc1`: the growth is 102% in the test with HCT-15 colon; 96.5% with HT29 colon; 75.5% with SNB-75 CNS; 99.5% with SNB-19 CNS; 95.2% in the test with U251 CNS; 80.4% with PC-3 prostate. In addition, the growth in the test on SK-MEL-5 melanoma is 97.9%; in the test with UACC-62 melanoma, 93.2%; in the test with LOX IMVI melanoma, 95.2%; in the test with SK-MEL-28 melanoma it was 107%; in the test with SK-MEL-2 melanoma, 93.2%; in the test on EKVX NSCLC it was 96.5%. For the same molecule, the growth is 57.7% in the test on UO-31 renal; 94.1% in the test with TK-10 renal; 99.9% with ACHN renal; 88.2% in the test with CAKI-1 renal; 75.3% in the test with A498 renal; 95.8% with CCRF-CEM leukemia.
